# Source: PubChem BioAssay
# In the library only some 2.7% were active in any assay of this set; here they are far more common.
# TRPM1 prom inh = inhibitors of MITF-driven TRPM1 promoter in melanoma cells; SK-MEL-5 TRPM1 promoter luciferase, 24 h; inhibition, % at 12.5 µM; 330,000 tested, 0.83% active;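 active means mean inhibition across replicates of 60% or more, whatever share of single replicates reaches that level; inconclusive means some that reach 60%, reason not given; inactive means mean inhibition across replicates below 60%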
# CF NFkB inh = cystic fibrosis NF-kB activation inhibition; AID 588850; inhibition, % at 5 µM; 360,000 tested, 0.86% active; KKLEB NF-kB-GFP reporter, PAF-induced, GFP fluorescence overnight;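 active means at least 50% inhibition at 5 µM, scaled per plate between neutral and stimulator controls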;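 further: PAF is a Pseudomonas aeruginosa culture filtrate used as stimulus; plate controls were PAF-stimulated DMSO wells for no effect and unstimulated DMSO wells for full effect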
# KKLEB cytotox = CF airway cell cytotoxicity counter-screen; activity change (cytotoxicity), % at 5 µM; 360,000 tested, 0.36% active; AID 602141; KKLEB CF airway cells viability, ATPlite luminescence, overnight; stronger effect = lower value; cells stimulated with P. aeruginosa culture filtrate;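 active means corrected activity change at or below -50% at 5 µM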
# Shn3 inh set2 = Schnurri-3 reporter inhibition in Clone20 osteoblasts. 360,000 tested, 0.52% active. AID 588674. inhibition, % at 12.5 µM. Clone20 osteoblast Shn3 3'UTR firefly luciferase, 24 h;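 active means mean inhibition of at least 75% with every replicate also reaching 75%; inconclusive means mean inhibition at least 75% but some replicate below; inactive means mean inhibition below 75%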;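 further: 0% = median of neutral control wells and 100% = pilot-screen positive control compound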
# Peg3 prom inh = Peg3 promoter activity inhibition; HeLa PEG-Prom luciferase reporter, luminescence, overnight; AID 588405; inhibition, % at 20 µM; 360,000 tested, 1.7% active;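 active means inhibition of at least 50% at 20 µM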
# HIF-2a inh = HIF-2a inhibition | 360,000 tested, 0.72% active | inhibition, % at 18.8 µM | 786-0 RCC cells HIF-2a reporter, luciferase luminescence, overnight | AID 624352;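 active means inhibition of the luminescence signal of 40% or more relative to plate controls, in a single-dose primary screen at 18.75 µM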
# * hit, by the source's call; ? = inconclusive; / = not tested or not shown.
SMILES,TRPM1 prom inh,CF NFkB inh,KKLEB cytotox,Shn3 inh set2,Peg3 prom inh,HIF-2a inh
COc1ccccc1CCC(=O)OCC(=O)Nc1ccc(C(N)=O)cc1,13,67*,-84*,-7,7,5
Cc1ccn(CCC(=O)N2CCCC(N3CCN(c4ccccc4C)CC3)C2)n1 (stereo unspecified),/,-24,4,6,0,0
O=C(NCc1cccc(C(F)(F)F)c1)C1C(=O)Nc2ccccc2C(=O)N1Cc1ccccc1 (stereo unspecified),/,/,/,/,/,12
CC(=NNC(=S)N1CCCC1)c1ccccn1,/,-1,-4,82,26,-23
Cc1cccc(C)c1-n1nnnc1C1(C)CCC(=O)N1CC(F)(F)F (stereo unspecified),/,/,/,/,/,4
CCOC(=O)c1c(NC(=O)CNC2CCCCC2)sc(C)c1C,8,23,-8,-5,90*,22
N#CCCN(Cc1ccccc1)C(C(=O)NC1CCCCC1)c1cc2ccccc2o1 (stereo unspecified),/,-3,-13,8,29,-1
CN(Cc1ccc(Cl)cc1)C(CCc1ccccc1)C(=O)NC1CCCCC1 (stereo unspecified),/,18,-12,-3,16,14
O=C(NCC[C@@H]1CC[C@@H](NC(=O)c2cnccn2)[C@@H](CO)O1)c1ccc2c(c1)OCO2,/,/,/,/,/,9
Cc1cc(C)cc(N2C(=O)C=CC2=O)c1,51,89*,-34,94*,106*,-36
COc1cc(/C=C(\C#N)c2nnc(N3CCOCC3)n2-c2ccccc2)ccc1O,11,-5,4,-23,6,-5
COC(=O)[C@]12CCCCC=C1N(CCC1=CCCCC1)C(=O)[C@H](CC(=O)N1CCC(c3ccccc3)CC1)C2,/,/,/,/,/,1
Cc1cc2nc(-c3ccc(SCC(=O)Nc4ccc(S(=O)(=O)N5CCCC5)cc4)nc3)[nH]c2cc1C,-28,23,-54*,-31,-78,-194
CCC1CSC(Nc2ccc(C(=O)/C=C/c3ccc(OC)c(OC)c3)cc2)=N1 (stereo unspecified),43,14,-7,87*,91*,27
Oc1c(C(c2cccs2)N2CCC3(CC2)OCCO3)sc2ncnn12 (stereo unspecified),/,12,-4,88*,12,-7
Cc1ccc(C)c(CN2CCC(CNC(=O)Nc3cccc(Cl)c3C)CC2)c1,-15,10,-15,20,13,12
N=C1/C(=C\c2ccc(-c3ccc(C(=O)O)cc3)o2)C(=O)N=C2SC=C(c3ccccc3)N12,11,72*,-5,-20,-9,-7
CC1=C(C(=O)N2CCOCC2)CC(CC(=O)NC2CCCCC2)C(=O)N1Cc1ccc(F)cc1 (stereo unspecified),/,-10,9,-8,-3,3
CC(=O)n1c(-c2ccccc2)c(CO)c2ccccc21,9,5,10,8,-14,5
O=C(Nc1cccc(C(F)(F)F)c1)c1ccc2nc(-c3ccco3)c(-c3ccco3)nc2c1,-4,1,-14,14,50*,5
CCCCC(=O)OCC(=O)C1(O)Cc2c(O)c3c(c(O)c2C(OC2CC(NC(=O)C(F)(F)F)C(O)C(C)O2)C1)C(=O)c1c(OC)cccc1C3=O (stereo unspecified),61*,-197,8,75,74*,-13
COC(=O)c1cnc(Nc2nc(C(N)Cc3ccc(OC)cc3)cs2)nc1C(F)(F)F (stereo unspecified),/,-16,-5,9,25,10
NC(CCc1ccccc1)c1csc(NC(=O)Nc2ccccc2Oc2ccccc2)n1 (stereo unspecified),/,4,-18,96*,118*,-1
O=[N+]([O-])c1ccc(-n2nnnc2-c2ccccc2)cc1,7,-4,-1,3,13,-2
CCCNC(=O)C1(C)CCCN(CCC(=O)c2ccccc2)C1 (stereo unspecified),/,9,-8,8,11,2
SMILES,TRPM1 prom inh,CF NFkB inh,KKLEB cytotox,Shn3 inh set2,Peg3 prom inh,HIF-2a inh
O=C(/C=C/NNC(=O)c1ccccc1)c1ccc([N+](=O)[O-])cc1,64*,-20,-3,34,47,-11
CCOC(=O)C1(C)CCCN(C(=O)c2cc(C)oc2C)C1 (stereo unspecified),/,23,-16,2,2,-1
O=C(O)c1ccc(S(=O)(=O)NN=Cc2c[nH]c3ccccc23)cc1,/,12,-18,6,1,11
CCOc1cc(/C=C/C(=O)c2ccc3c(c2)OCCO3)ccc1OCC(=O)N(C)C,/,15,-16,-7,63*,32
CCCCCCCCCCCC1N=C(N)NC(CCCO)=C1C(=O)OC (stereo unspecified),-8,7,-4,25,96*,38
COc1ccc(-c2sc3ccccc3c2-c2cc(OC)ccc2C=O)cc1,/,/,/,/,/,-8
CCCC(O)(c1ccc(Cl)cc1)C(CN1CCOCC1)c1ccc(Cl)cc1 (stereo unspecified),5,12,2,26,58*,7
COC(=O)c1cc(Cl)ccc1NCC(N)c1ccccc1 (stereo unspecified),/,3,-11,8,2,-12
O=[N+]([O-])c1cccc(S(=O)(=O)Nc2nc3ccccc3nc2Nc2cccc(S(=O)(=O)N3CCCCC3)c2)c1,34,61*,-55*,25,50,56*
COc1ccccc1C(=O)/C=C/c1ccc(N2CCCCC2)c([N+](=O)[O-])c1,5,-2,-34,-15,105*,44*
O=C(Nc1ccc(F)c(Cl)c1)c1cc(C2CCCN(C(=O)CCc3ccccc3)C2)on1 (stereo unspecified),/,-15,-1,-18,-186,-206
CC1CCC(C(C)C)C(OC(=O)C[n+]2cc(-c3ccc(Cl)cc3)n3c2CCCCC3)C1 (stereo unspecified),87*,26,-16,60,45,-11
CN(CCNC(=O)c1c[nH]c2c1ccc1ccccc12)CCNC(=O)c1c[nH]c2c1ccc1ccccc12,-32,4,-2,1,97*,-160
